The results in this text go back to PubChem BioAssay (Tox21).

Values joined by “and” are separate entries in the source; they are usually repeats but may differ in a detail not shown here. Equal entries are not always repeated. Inconclusive results are not listed. A structure can be active in one record and inactive in another. Active and inactive are the calls of the source. Unless noted, calls come from the whole dose curve.

A short description of assay [1]: qHTS assay to identify small molecule antagonists of the sonic hedgehog signaling (Shh) pathway (AID 1259369). Note: nearly all actives have a fitted effect of over 45% in size. Note: potency is the fitted concentration of half-maximal effect. Summed up:
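Stable Gli1-Luc reporter NIH/3T3 clone; quantitative HTS in stimulated mode with conditioned medium. Luminescence measured after 24hr compound treatment at 37 C.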

The target in assay [2] is Estrogen receptor beta (Homo sapiens) (UniProt Q92731). As to the kind of experiment: qHTS assay to identify small molecule antagonists of the estrogen receptor beta (ER-beta) signaling pathway (AID 1259378; active = well fitted inhibition curve with a large enough effect in the signal ratio in the repeat runs, not every such curve was filed as active; the % refers to the signal ratio; note: potency is the fitted concentration of half-maximal effect). A digest of the protocol:
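Antagonist mode: compounds added to beta-lactamase reporter HEK293T ER-beta-UAS cells stimulated with E2 (1nM final), 16 hr at 37C. LiveBLAzer B/G FRET substrate, 2 hours room temperature, fluorescence read-out.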

The nature of assay [3]: qHTS assay to identify small molecule antagonists of the estrogen receptor beta (ER-beta) signaling pathway - cell viability counter screen (AID 1259382; active = well fitted curve in the direction sought with a large enough effect in the repeat runs; an effect the other way counts as inactive or inconclusive; note: nearly all actives have a fitted effect of over 55% in size; note: potency is the fitted concentration of half-maximal effect). A digest of the protocol: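 Viability is scored by CellTiter-Glo luminescence (30 min, room temperature) in ER-beta-UAS-bla HEK293T wells already read for reporter fluorescence. Compound exposure lasts 16 hr at 37C alongside 1nM 17-beta-estradiol in charcoal-stripped serum medium.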

Assay [4] addresses Estrogen receptor (Homo sapiens) (UniProt P03372). As to the kind of experiment: qHTS assay to identify small molecule agonists of the estrogen receptor alpha (ER-alpha) signaling pathway in the presence of an antagonist (AID 1259383). For activation: top concentration of the series differs between compounds. Note: nearly all actives have a fitted effect of over 15% in size. Note: potency is the fitted concentration of half-maximal effect. A digest of the protocol: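 Readout was ERE-driven luciferase luminescence in VM7Luc4E2 cells, which express full-length ER-alpha endogenously. Compounds were tested at 15 concentrations for 22hr alongside 10.0nM ICI-182,780 (final concentration).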

The nature of assay [5]: qHTS assay to identify small molecule agonists or antagonists of the thyroid stimulating hormone receptor (TSHR) signaling pathway - wild type cell line counter screen (AID 1259384). A digest of the protocol:
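Counter screen in untransfected Hek293: compounds (15-point titration, triplicate) plus phosphodiesterase inhibitor Ro20-1724 added after 18 h plating; 30 min RT. Intracellular cAMP via competitive d2/cryptate immunoassay, 1 h incubation.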

A short description of assay [6]: qHTS assay to identify small molecule agonists of the androgen receptor (AR) signaling pathway in the presence of an antagonist - cell viability counter screen (AID 1259379; active = well fitted curve in the direction sought with a large enough effect in the repeat runs; an effect the other way counts as inactive or inconclusive; note: nearly all actives have a fitted effect of over 25% in size; note: potency is the fitted concentration of half-maximal effect). Summed up:
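Nilutamide-containing (3.0uM final) MDA-kb2 cultures, 3,000 cells/well, were treated with compounds across 15 concentrations. After 16 hr at 37C with no CO2, cell viability was determined by CellTiter-Fluor fluorescence in the luciferase assay wells.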

Assay [7] can be described thus: qHTS assay to identify small molecule agonists of the estrogen receptor beta (ER-beta) signaling pathway - cell viability counter screen (AID 1259380; active = well fitted curve in the direction sought with a large enough effect in the repeat runs; an effect the other way counts as inactive or inconclusive; note: nearly all actives have a fitted effect of over 30% in size; note: potency is the fitted concentration of half-maximal effect). Summed up:
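Steps: plate ER-beta-UAS-bla HEK293T cells, rest 6 hr; add compounds in DMSO; incubate 16 hr at 37C, 5% CO2; add FRET substrate 2 hr; add CellTiter-Glo, wait 30 min at room temperature; read luminescence.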

In assay [8] the target is Androgen receptor (Homo sapiens) (UniProt P10275). As to the kind of experiment: qHTS assay to identify small molecule agonists of the androgen receptor (AR) signaling pathway in the presence of an antagonist (AID 1259381). Note: nearly all actives have a fitted effect of over 15% in size. Summed up:
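Reporter-gene luminescence from MDA-kb2 cells exposed 16hr at 37C (0% CO2) to 15-point compound titrations with 3.0uM final nilutamide as AR antagonist.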

For assay [9], the target named is Thyrotropin receptor (Homo sapiens) (UniProt P16473). Description: qHTS assay to identify small molecule antagonists of the thyroid stimulating hormone receptor (TSHR) signaling pathway (AID 1259385). Note: nearly all actives have a fitted effect of over 20% in size. Note: potency is the fitted concentration of half-maximal effect. Summed up: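 Antagonist mode: compound-treated TSHR-expressing HEK293 cells were stimulated with 1.5 ng/mL TSH (final) in presence of Ro20-1724 for 30 min at RT. HTRF cAMP detection after 1 h; each compound tested at 15 concentrations, triplicate.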
Chain of Thyrotropin receptor (Homo sapiens) (P16473 whole entry, looked up): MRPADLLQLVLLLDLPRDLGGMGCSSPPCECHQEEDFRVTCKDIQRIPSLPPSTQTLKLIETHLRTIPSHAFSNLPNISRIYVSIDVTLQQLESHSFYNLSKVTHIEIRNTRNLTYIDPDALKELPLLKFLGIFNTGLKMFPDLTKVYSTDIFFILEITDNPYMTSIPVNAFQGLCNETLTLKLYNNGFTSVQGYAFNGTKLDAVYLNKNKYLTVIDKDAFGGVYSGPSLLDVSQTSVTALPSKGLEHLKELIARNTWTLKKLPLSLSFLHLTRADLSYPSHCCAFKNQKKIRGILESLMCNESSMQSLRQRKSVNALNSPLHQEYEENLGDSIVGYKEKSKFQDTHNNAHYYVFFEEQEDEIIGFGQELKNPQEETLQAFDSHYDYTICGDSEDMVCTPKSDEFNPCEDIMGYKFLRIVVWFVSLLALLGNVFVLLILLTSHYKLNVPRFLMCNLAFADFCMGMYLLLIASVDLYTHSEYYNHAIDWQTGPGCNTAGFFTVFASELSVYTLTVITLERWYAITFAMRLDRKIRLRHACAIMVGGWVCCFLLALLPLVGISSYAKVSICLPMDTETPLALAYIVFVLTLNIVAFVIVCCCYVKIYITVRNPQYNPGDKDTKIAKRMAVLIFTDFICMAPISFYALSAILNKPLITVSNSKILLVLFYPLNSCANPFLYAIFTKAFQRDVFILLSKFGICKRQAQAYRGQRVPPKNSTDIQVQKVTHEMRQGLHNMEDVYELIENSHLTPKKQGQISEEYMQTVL

The target in assay [10] is Estrogen receptor beta (Homo sapiens) (UniProt Q92731). As to the kind of experiment: qHTS assay to identify small molecule agonists of the estrogen receptor beta (ER-beta) signaling pathway (AID 1259377; active = well fitted activation curve with a large enough effect in the signal ratio in the repeat runs, not every such curve was filed as active; the % refers to the signal ratio; note: potency is the fitted concentration of half-maximal effect). Summed up: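 Screening used GripTite ER-beta-UAS-bla cells held in 2% charcoal-stripped FBS medium. After overnight (16 hr) compound incubation at 37C, beta-lactamase activity was detected with a FRET substrate by fluorescence.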
Chain of Estrogen receptor beta (Homo sapiens) (Q92731 whole entry, looked up): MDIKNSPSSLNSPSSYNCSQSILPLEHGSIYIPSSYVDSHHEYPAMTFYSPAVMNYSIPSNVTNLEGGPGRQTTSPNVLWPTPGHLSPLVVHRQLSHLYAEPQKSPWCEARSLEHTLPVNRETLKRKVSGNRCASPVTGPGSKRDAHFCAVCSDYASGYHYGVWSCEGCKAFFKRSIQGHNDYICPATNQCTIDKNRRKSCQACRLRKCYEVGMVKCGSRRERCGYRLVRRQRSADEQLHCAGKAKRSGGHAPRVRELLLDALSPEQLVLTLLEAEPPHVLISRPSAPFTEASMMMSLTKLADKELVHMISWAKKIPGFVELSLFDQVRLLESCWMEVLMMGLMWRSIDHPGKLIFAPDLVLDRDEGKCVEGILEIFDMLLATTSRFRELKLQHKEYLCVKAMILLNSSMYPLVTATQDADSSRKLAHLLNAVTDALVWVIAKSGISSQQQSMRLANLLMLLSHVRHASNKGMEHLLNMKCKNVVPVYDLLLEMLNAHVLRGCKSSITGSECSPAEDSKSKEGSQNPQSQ

Chain of Estrogen receptor (Homo sapiens) (P03372 whole entry, looked up): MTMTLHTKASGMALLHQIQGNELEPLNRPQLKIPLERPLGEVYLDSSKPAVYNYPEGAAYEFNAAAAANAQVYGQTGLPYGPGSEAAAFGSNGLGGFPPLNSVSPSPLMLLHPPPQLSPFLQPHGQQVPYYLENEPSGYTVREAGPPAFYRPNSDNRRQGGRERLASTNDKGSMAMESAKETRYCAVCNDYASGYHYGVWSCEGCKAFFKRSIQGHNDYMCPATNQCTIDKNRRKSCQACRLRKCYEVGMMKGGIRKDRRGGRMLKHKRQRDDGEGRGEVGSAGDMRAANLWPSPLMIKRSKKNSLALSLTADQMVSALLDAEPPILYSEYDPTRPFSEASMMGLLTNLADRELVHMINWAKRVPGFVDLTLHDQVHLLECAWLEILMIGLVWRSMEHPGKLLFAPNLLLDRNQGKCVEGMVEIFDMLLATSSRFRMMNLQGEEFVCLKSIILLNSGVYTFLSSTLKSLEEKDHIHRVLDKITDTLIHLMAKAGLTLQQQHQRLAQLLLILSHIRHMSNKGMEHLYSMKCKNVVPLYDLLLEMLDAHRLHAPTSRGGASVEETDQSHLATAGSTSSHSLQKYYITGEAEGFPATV
Chain of Androgen receptor (Homo sapiens) (P10275 whole entry, looked up): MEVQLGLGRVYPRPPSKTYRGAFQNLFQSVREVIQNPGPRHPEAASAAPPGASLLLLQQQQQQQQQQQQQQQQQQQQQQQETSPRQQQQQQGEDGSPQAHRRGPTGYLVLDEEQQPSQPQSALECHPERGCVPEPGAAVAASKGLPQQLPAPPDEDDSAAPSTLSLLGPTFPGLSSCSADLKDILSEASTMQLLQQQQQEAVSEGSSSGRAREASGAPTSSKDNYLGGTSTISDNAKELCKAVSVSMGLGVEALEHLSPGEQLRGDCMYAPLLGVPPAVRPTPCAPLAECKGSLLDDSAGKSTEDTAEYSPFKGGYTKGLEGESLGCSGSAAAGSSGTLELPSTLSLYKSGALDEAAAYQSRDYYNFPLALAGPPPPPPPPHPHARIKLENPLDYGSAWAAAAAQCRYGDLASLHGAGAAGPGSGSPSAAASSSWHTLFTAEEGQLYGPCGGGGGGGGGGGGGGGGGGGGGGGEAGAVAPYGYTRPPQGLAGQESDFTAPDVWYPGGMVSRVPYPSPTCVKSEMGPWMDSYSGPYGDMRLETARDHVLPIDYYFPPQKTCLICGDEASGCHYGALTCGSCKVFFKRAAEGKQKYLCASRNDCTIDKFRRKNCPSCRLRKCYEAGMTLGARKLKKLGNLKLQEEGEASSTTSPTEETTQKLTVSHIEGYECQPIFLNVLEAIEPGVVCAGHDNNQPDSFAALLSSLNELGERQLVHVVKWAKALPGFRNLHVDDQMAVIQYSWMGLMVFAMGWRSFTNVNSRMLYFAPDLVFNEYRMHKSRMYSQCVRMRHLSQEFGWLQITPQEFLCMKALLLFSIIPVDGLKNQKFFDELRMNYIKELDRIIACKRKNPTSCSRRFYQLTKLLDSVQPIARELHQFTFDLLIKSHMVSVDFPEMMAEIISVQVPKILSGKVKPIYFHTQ

Take `Nc1ccc(N=Nc2ccccc2)cc1`: the Potency in assay [1] and in [2] was 21.7 µM (active) in each case. The Potency result in [3], in assay [4] and in assay [5] was “inactive” throughout.
For the compound `CCN1CCC2(CC1)COc1cc3c(cc12)N(C(=O)c1ccc(-c2ccc(-c4nnc(C)o4)cc2C)cc1)CC3`, the Potency in assay [1] is 2 µM (active); in assay [6], 63.3 µM (active); in [7] it was 6.33 µM (active); in assay [3], 11.2 µM (active); in assay [9], 63.3 µM (active). Also, the Potency entry in assay [8], in assay [4] and in assay [5] was “inactive” in each case.
`O=C1C(Cl)=C(Cl)C(=O)C(Cl)=C1Cl`: the Potency is 4.84 µM (active) and 12.2 µM (active) in assay [1]; 60.9 µM (active) and inactive in assay [6]; 60.9 µM (active) and 54.5 µM (active) in [7]; 60.9 µM (active) in [3]. The Potency entry in assay [8] and in assay [4] was “inactive” throughout.
As for `CCC[CH2][Sn]([CH2]CCC)([O]C(C)=O)[O]C(C)=O`, the Potency is 2.19 µM (active) in assay [1], 0.978 µM (active) in assay [6] and 0.276 µM (active) in [7]. The Potency result in [10], in [4], in assay [5] and in assay [9] was “inactive” throughout.
For `O=[N+]([O-])C(Br)Br`, the Potency entry in assay [1], in [10], in assay [7], in assay [8], in [3] and in [5] was “inactive” each time.
Consider `Brc1ccc(Oc2ccc(Br)cc2Br)c(Br)c1`, for which the Potency entry in assay [1], in [10], in [6], in assay [3], in [4] and in assay [5] was “inactive” each time. Moreover, in assay [9], the Potency was 61.2 µM (active).
For `CC(=O)[O][Pb]([c]1ccccc1)([c]1ccccc1)[c]1ccccc1`, the Potency is 0.386 µM (active) in assay [1]; 7.7 µM (active) in assay [6]; 4.86 µM (active) in assay [7]; 5.45 µM (active) in assay [3]; 24.3 µM (active) in assay [9]. Besides, the Potency result in assay [8], in [4] and in [5] was “inactive” throughout.
As for `CC(=O)O.CC(=O)O.CC(=O)O.CC(=O)O.CC(=O)O.CC(=O)O.CC(=O)O.O.O.[Cr].[Cr].[Cr]`, the Potency entry in assay [1], in assay [6], in [7] and in assay [3] was “inactive” each time.
For the compound `CCCCC/C=C\C/C=C\C/C=C\C/C=C\CCCC(=O)NCC(=O)O`, the Potency entry in [1], in assay [10], in [6] and in [4] was “inactive” throughout. Besides, the Potency in assay [7] is 11.9 µM (active).
For the compound `CC(C)=CCN1CC[C@@]2(C)c3cc(O)ccc3C[C@@H]1[C@@H]2C`, the Potency result in [1], in assay [10], in [7], in [3], in assay [4] and in assay [5] was “inactive” in each case. The Potency result in assay [9] is “inactive”.
For `N#Cc1c2ccccc2cc2ccccc12`, the Potency result in assay [1], in [7], in assay [8], in assay [3], in assay [4] and in assay [5] was “inactive” throughout. In addition, in assay [9], the Potency result is “inactive”. In addition, the Potency in assay [10] was 21.6 µM (active).
Regarding `O=C(CCCCl)c1ccc(F)cc1`, the Potency result in assay [1], in assay [6], in assay [7], in [8], in [3] and in [4] was “inactive” each time. Moreover, the Potency entry in [5] and in assay [9] was “inactive” throughout.
Turning to `Nc1ccc(Cl)cc1C(=O)c1ccccc1F`, the Potency result in assay [1], in assay [6], in assay [7], in assay [8], in [3] and in [4] was “inactive” in each case. For the same compound, the Potency entry in assay [5] and in [9] was “inactive” throughout.
Consider `CC[C@]1(O)CC[C@H]2[C@@H]3CCC4=CCCC[C@@H]4[C@H]3CC[C@@]21C`, for which the results for the Potency in [1], in assay [10] and in assay [4] were 13.3 µM (active), 0.0067 µM (active) and 0.0019 µM (active), respectively. Also, the Potency result in [6], in assay [3], in assay [5] and in [9] was “inactive” each time.
In the case of `Cc1cc(C2CC2)nc(Nc2ccccc2)n1`, the Potency entry in [1], in assay [2], in [6], in assay [3], in assay [4] and in assay [5] was “inactive” each time. In addition, the Potency result in assay [9] is “inactive”.
Take `C=CC(=O)[O][Sn]([CH2]CCC)([CH2]CCC)[CH2]CCC`: the Potency in assay [1] was 0.486 µM (active); in assay [6] it was 4.33 µM (active); in [7], 2.43 µM (active); in assay [3] it was 3.06 µM (active); in assay [9], 13.7 µM (active). The Potency result in assay [8] and in assay [4] was “inactive” each time.
For `Cc1nn(-c2cc(NS(C)(=O)=O)c(Cl)cc2Cl)c(=O)n1C(F)F`, the Potency entry in [1], in assay [6], in [7], in assay [8], in assay [3] and in assay [5] was “inactive” each time. The Potency entry in assay [9] was “inactive”.
In the case of `Oc1cccc(Cl)c1Cl`, the Potency result in assay [1], in assay [2], in assay [6], in [4], in [5] and in assay [9] was “inactive” each time.
For the compound `[O]=[Cr](=[O])([OH])[O][Cr](=[O])(=[O])[OH]`, the Potency was 1.95 µM (active) and 2.16 µM (active) in assay [1]; 27.6 µM (active) and 54.4 µM (active) in [6]; 24.6 µM (active) and 54.4 µM (active) in assay [7]. The Potency entry in assay [8], in assay [4], in [5] and in assay [9] was “inactive” each time.
Consider `COP(=O)(OC)Oc1ccc([N+](=O)[O-])cc1`, for which the Potency entry in assay [1], in assay [10], in assay [7], in assay [3], in assay [4] and in [5] was “inactive” each time. Moreover, in [9], the Potency entry is “inactive”.
Turning to `Clc1ccc(C(Cl)(Cl)Cl)cc1Cl`, the Potency result in assay [1], in assay [10], in [7], in assay [3] and in assay [4] was “inactive” each time.
With `[Cl][Hg][c]1ccccc1`, the Potency is 0.0243 µM (active) in assay [1], 12.2 µM (active) in [6], 3.44 µM (active) in [7] and 3.06 µM (active) in assay [3]. In addition, the Potency result in assay [8] and in assay [4] was “inactive” in each case.
As for `Oc1ccc2[nH]cc(CCCCN3CC=C(c4ccccc4)CC3)c2c1`, the Potency in assay [1] was 3.35 µM (active); in assay [7], 29.8 µM (active). Moreover, the Potency entry in assay [2], in assay [3], in assay [5] and in assay [9] was “inactive” throughout.
`N#CC(C#N)=NNc1cccc(Cl)c1`: the Potency in assay [1] is 1.09 µM (active); in assay [6] it was 1.93 µM (active); in [7], 15.4 µM (active). In addition, the Potency result in assay [8], in assay [4], in assay [5] and in assay [9] was “inactive” each time.
`CN(C)C(=S)SSC(=S)N(C)C`: the Potency is 47.9 nM (active) and 306 nM (active) and 531 nM (active) in [1]; 60.3 µM (active) and 68.6 µM (active) and inactive in assay [6]; 135 nM (active) and 1.72 µM (active) and 119 nM (active) in assay [7]; 479 nM (active) and 273 nM (active) and 237 nM (active) in [3]. The Potency entry in [8] and in assay [4] was “inactive” throughout.
Take `Cc1ccc(C)c2ccccc12`: the Potency entry in [1], in assay [2], in assay [6], in assay [7], in [8] and in assay [3] was “inactive” each time.
Take `ClC1=C(Cl)[C@]2(Cl)[C@H]3[C@H]([C@@H]4C=C[C@H]3C4)[C@@]1(Cl)C2(Cl)Cl`: the Potency entry in [1], in [6], in [3], in assay [4], in [5] and in assay [9] was “inactive” each time. Moreover, the Potency in assay [7] was 61.1 µM (active).
For the compound `COc1c2c(cc3c1OCO3)CCN(C)C2`, the Potency result in [1], in [6], in assay [7], in assay [3], in assay [4] and in assay [5] was “inactive” throughout. Moreover, the Potency entry in assay [9] was “inactive”.
For the compound `O=[N+]([O-])c1cc(C(F)(F)F)c(Cl)c([N+](=O)[O-])c1Nc1ncc(C(F)(F)F)cc1Cl`, the Potency is 3.86 µM (active) in assay [1]; 6.11 µM (active) in assay [6]; 6.86 µM (active) in assay [7]; 8.63 µM (active) in assay [3]; 61.1 µM (active) in assay [9]. In addition, the Potency entry in assay [4] is “inactive”.
Regarding `C1=CCC=C1`, the Potency entry in assay [1], in assay [6], in assay [7] and in assay [3] was “inactive” each time.
On to `ClC1=C(Cl)[C@]2(Cl)[C@@H]3[C@H]4C[C@H]([C@@H]5O[C@H]45)[C@@H]3[C@@]1(Cl)C2(Cl)Cl`, for which, in [1], the Potency was 24.3 µM (active). The Potency entry in assay [6], in [7], in assay [3], in [4], in [5] and in assay [9] was “inactive” each time.
